HT1080 IDH1KD tx – HT-1080 IDH1 knockdown cell toxicity (counter line) | AID 686971 | 360,000 compounds, 2% hits | HT-1080 IDH1 knockdown viability, ATP luminescence, 48 h | Potency, µM (highest dose often 46.1 µM), for the others: at the highest dose activity, negative = toxicity, actives largely listed as cytotoxic;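 note: 0% = DMSO wells and -100% = cell-free medium wells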
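HT-1080-IDH1KD cells (IDH1 knocked down), 750/well in RPMI with 5% FBS, treated with compound 48 h at 37 degrees C. Viability by CellTiter-Glo luminescence, normalised to DMSO and no-cell wells; concentration-response curves classed.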
KB-V1 cytotox – KB-V1 MDR subline cytotoxicity; KB-V1 MDR cells viability, CellTiter-Glo, 72 h; 400,000 compounds, 3.4% hits; Potency, µM (highest dose often 46.1 µM), most hits filed as cytotoxic; AID 1347076; note: nearly all actives have a fitted effect of over 60% in size
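Readout: CellTiter-Glo luminescence, 10 min after addition. Cells: KB-V1 MDR subline, 72 h at 37 degrees C with compound. Analysis: corrected, normalized data fitted to concentration-effect curves.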
TDP1 cell noCPT – qHTS for Inhibitors of human tyrosyl-DNA phosphodiesterase 1 (TDP1): qHTS in cells in absence of CPT; DT40 Tdp1-/- hTDP1 cells, no CPT, ATP luminescence, 48 h; Potency, µM (series often up to 46.2 µM), for inactives: at the top dose activity change, negative = growth inhibition, hits mostly inhibitors; 420,000 compounds, 15% hits; AID 686978, 2013; note: nearly all actives have a fitted effect of over 55% in size
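Camptothecin absent (DMSO only). Human TDP1-complemented DT40 knockout cells, 400 cells/well, 37 °C for minimum 48 hr; ATP measured via CellTiter-Glo, 30 min dark incubation, luminescence.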
KB-3-1 cytotox – kills parental KB-3-1 adenocarcinoma cells. Potency, µM (series often up to 46.1 µM), most hits filed as cytotoxic. KB-3-1 viability, CellTiter-Glo ATP luminescence, 72 h. 400,000 compounds, 1.4% hits; note: nearly all actives have a fitted effect of over 60% in size
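Multi-concentration cytotoxicity screen in KB-3-1 cells grown in DMEM lacking phenol red with 10% FBS. After 72 h at 37 °C with compound, ATP-dependent luminescence was recorded.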
HT1080NT lethal – kills 2HG-producing HT-1080-NT fibrosarcoma cells | HT-1080-NT fibrosarcoma viability, CellTiter-Glo ATP luminescence, 48 h | Potency, µM (series often up to 46.1 µM), without a hit: at the highest dose activity, negative = less viability, most hits filed as cytotoxic | 360,000 compounds, 1.6% hits;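 note: NT is the 2HG producing partner of a matched IDH1 knockdown line; 0% = DMSO-treated cells and -100% = media-only wells without cells; nearly all actives have a fitted effect of over 55% in size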
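Viability by CellTiter-Glo luminescence after 48 h compound exposure at 37C of HT-1080-NT cells (750/well, RPMI, 5% FBS). % activity scaled between DMSO wells and medium-only wells, then curve-fitted and categorized by curve class.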
DT40 TDP1 CPT – DT40-hTDP1 cell growth loss with CPT. chicken DT40 Tdp1-/-;hTDP1 cells + 20 nM CPT, ATP luminescence, 48 h. Potency, µM (top dose mostly 46.2 µM), inactives show at the top dose activity change, negative = growth inhibition, usual class: inhibitors. 420,000 compounds, 12% hits. AID 686979; note: nearly all actives have a fitted effect of over 55% in size
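Chicken DT40 Tdp1-/- cells stably complemented with human TDP1 were seeded at 400 cells/well in medium containing 20 nM camptothecin, exposed to pin-transferred compounds, and grown at 37 °C for at least 48 hr. Viability was read as ATP luminescence.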
An asterisk follows results filed as active; i = inactive; ? = inconclusive; / = not tested or not shown; ! = a repeat was not active; [ ] = dose if it differs, or a comment. Most compounds without a hit are left out; they make up all but 19% or so of the library. Calls come from the whole dose curve; as a rule, active = well fitted curve in the direction sought with a large enough effect; inconclusive = small, poorly fitted or top-dose-only effect, or another doubt; inactive = no such curve, though single readings can be large; an effect the other way counts as inactive or inconclusive. Unless noted, % is set by controls: 0 for no effect and ±100 for the full control effect; potency is the fitted concentration of half-maximal effect.

SMILES | HT1080 IDH1KD tx | KB-V1 cytotox | TDP1 cell noCPT | KB-3-1 cytotox | HT1080NT lethal | DT40 TDP1 CPT
O=C(COC(=O)c1cccs1)Nc1cccc(S(=O)(=O)N2CCCCC2)c1 | 1% | i | -14% | i | -4% | ?
O=C(Cn1nnc(-c2ccccc2Cl)n1)Nc1cccc(S(=O)(=O)N2CCCC2)c1 | -27% | ? | 21µM* | i | ? | 23µM*
CC(C)(C)c1ccc(C(=O)Nc2cccc(S(=O)(=O)NC3=NCCC3)c2)cc1 | -7% | i | 12µM* | i | -3% | ?
CCC12CN3CC(CC)(CN(C1)C3c1cccc(OC)c1O)C2=O (stereo not given) | / | i | ? | i | / | -29%
CCc1nc2c(OCc3ccccc3C)cccn2c1N(C)C(=O)CC(C)C | -26% | i | 18µM* | i | -16% | 21µM*
CN(Cc1ccccc1)C(=O)c1ccc(NC(=O)C2CCCN(C(=O)OC(C)(C)C)C2)cc1 (stereo not given) | -16% | i | 18µM* | ? | 2% | ?
C[C@H]1COC(=O)[C@@H](Cc2ccc(F)cc2)C/C=C\C[C@H](CC(=O)N(CCO)Cc2ccccc2)C(=O)N1 | -4% | i | 23µM* | i | -10% | 21µM*
COc1ccc(NC(=O)CC2C(=O)N(c3ccccc3)C(=O)N2CCc2sccc2C)cc1 (stereo not given) | / | i | 16µM* | i | / | ?
CN(C)CCCN1C(=O)c2cccc3cccc(c23)C1=O | ? | i | ? | ? | ? | ?
CCc1cccc(NC(=O)COC(=O)CSc2ccc(C)cc2)c1 | -5% | i | -29% | i | -1% | -14%
CC12CCC(=O)N1C(C(=O)N1CCN(c3ccccc3)CC1)CS2 (stereo not given) | 14% | i | -3% | i | 9% | 3%
CCc1cccc(CC)c1N(COC)C(=O)Cn1c(CO)nc2ccccc21 | 9% | i | ? | i | 4% | ?
COCOCCn1cc(CN2CCS(=O)(=O)N(Cc3ccc(-c4ccc(Cl)c(Cl)c4)cc3)C(C(C)C)C2=O)nn1 (stereo not given) | ? | i | 2.3µM* | ? | ? | 2.3µM*
COCCn1c(C)cc(C2=NNC(=Nc3ccc(Cl)cc3Cl)SC2)c1C | 10% | i | ? | i | -1% | ?
COCCNC(=S)NN=C1CCCCC1 | -13% | i | 5.2µM* | i | -15% | 5.2µM*
CCOc1cc(C2c3c(oc4ccc(F)cc4c3=O)C(=O)N2Cc2ccc(C)cc2)ccc1O (stereo not given) | / | i | ? | i | / | 1.3µM*
COc1cccc(C(=O)NCC2Cc3c(F)ccc(-c4ncccn4)c3O2)c1OC (stereo not given) | / | / | ? | / | / | -7%[9.04 µM]
CN(C)c1ccc(-c2nc(N(C)C)c3ccccc3n2)cc1 | / | / | 23µM* | / | / | ?
O=C(/C=C/c1ccco1)Oc1cccc2cccnc12 | 21µM* | i | ? | i | ? | ?
CC(=O)Oc1ccc(-c2ccc(C(=O)OCC(=O)N(C)CC(=O)Nc3ccccc3Cl)cc2)cc1 | ? | i | -16% | i | 18µM* | ?
CC1CCN(S(=O)(=O)c2ccc3c(c2)N(CC(=O)NC(C)c2ccccc2)C(=O)CS3)CC1 (stereo not given) | / | i | ? | i | / | ?
Cc1c(F)cccc1NS(=O)(=O)c1ccc2c(c1)c(C)cc(=O)n2C | -2% | i | ? | i | -4% | ?
O=S(=O)(c1cccc(Br)c1)N1CCN(c2ccnc3cc(Cl)ccc23)CC1 | -13% | ? | 21µM* | i | -12% | ?
COc1ccc(-c2ccc3[nH]c4c(c3c2)CCN2C[C@@H]([C@H](C)O)[C@@H](N(C)C(=O)Nc3cc(Cl)cc(Cl)c3)C[C@@H]42)cc1 | 21µM* | ? | 4.6µM* | i | ? | 9.2µM*
Nc1c(C(=O)Nc2ccc3c(c2)OCCO3)nnn1CCc1ccccc1 | ? | ? | 3.3µM* | 6.5µM* | ? | 4.6µM*
SMILES | HT1080 IDH1KD tx | KB-V1 cytotox | TDP1 cell noCPT | KB-3-1 cytotox | HT1080NT lethal | DT40 TDP1 CPT
Cc1ccc2c(c1)[nH]c1c(=O)n(Cc3ccccn3)cnc12 | -23% | i | -26% | i | -12% | -8%
Cc1cccc(NC(=O)Cn2nc(-c3cccs3)ccc2=O)c1C | 8% | ? | -5% | i | 8% | 13%
Cc1cccc(C(C)n2nnc3ccccc32)c1O (stereo not given) | -1% | i | ? | i | -17% | 23µM*
Cc1ccc(NC(=O)NCCc2c(C)nn(C)c2C)c(Cl)c1 | / | i | -25% | i | / | -8%
CCn1c(=NC(=O)c2ccc(N3C(=O)CCC3=O)cc2)sc2c(OC)ccc(OC)c21 | -12% | i | ? | i | -15% | 23µM*
COc1ccccc1N1CCN(c2ncnc3onc(C)c23)CC1 | / | ? | 15µM* | i | / | ?
CCOC(=O)C1CCN(C(=O)c2cccc(S(=O)(=O)N3c4ccccc4CC3C)c2)CC1 (stereo not given) | 7% | / | ? | / | 5% | ?
Cc1ccc2c(=O)cc(C(=O)Nc3ccc(S(=O)(=O)Nc4ncccn4)cc3)oc2c1C | / | i | ? | i | / | ?
COc1ccc(N(Cc2ccccc2)S(=O)(=O)c2cccc(C(=O)NCC3CCCO3)c2)cc1 (stereo not given) | -3% | ? | -13% | i | -4% | 0%
CC1(C)CC2(CC(c3ccccc3F)c3cc(Cl)c(O)cc3O2)NC(=S)N1 (stereo not given) | ? | ? | 3.7µM* | i | ? | 2.1µM*
COc1cc(NC(=O)c2cc(C)nc3ccccc23)cc(OC)c1OC | -14% | i | -7% | i | -13% | -16%
COc1ccccc1-c1cc(=O)c2c(O)ccc([N+](=O)[O-])c2o1 | 14% | 4.6µM* | 5.2µM* | 21µM* | 5% | 3.7µM*
Cn1c(=O)cc(Nc2ccc(Cl)cc2)[nH]c1=O | -4% | i | 21µM* | i | 0% | ?
COc1ccc2c(c1OC)c(=O)n1c3ccc(OC(C)C(=O)NCCCN4CCOCC4)cc3c3ccnc2c31 (stereo not given) | -11% | i | 6.5µM* | i | -2% | 13µM*
